Laboratory results published in PubChem BioAssay (NCATS).
Values joined by “and” are separate entries in the source; they are usually repeats but may differ in a detail not shown here. Equal values may be shown once. Inconclusive results are not listed. A call without a number means that no potency is given here. Active and inactive are the calls of the source. Unless noted, calls come from the whole dose curve; as a rule, active = well fitted curve in the direction sought with a large enough effect; inconclusive = small, poorly fitted or top-dose-only effect, or another doubt; inactive = no such curve, though single readings can be large; an effect the other way counts as inactive or inconclusive.

Experiments:
[1] = High Content Imaging Cell-Based qHTS for Inhibitors of the mTORC1 Signaling Pathway in MEF Cells (AID 2667); note: potency is the fitted concentration of half-maximal effect
Procedure, shortened: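 Immunofluorescence for rpS6 phosphorylation in MEFs of Tsc2-/-, p53-/- background rescued with WT Tsc2. Compound exposure lasted 24 hrs. Inhibition was scored against rapamycin-treated control wells.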

[2] = biological target: Ubiquitin carboxyl-terminal hydrolase 2 (Homo sapiens) (UniProt O75604); assay: qHTS Validation Assay for Inhibitors of Ubiquitin-specific Protease USP2a Using CHOP2 as the Reporter (AID 463106)
Procedure, shortened: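 10nM USP2 core + cpd, 30min RT; add 25nM Ub-CHOP2/25nM substrate; 60min RT; FI 485/531nm. Buffer Tris pH 8.0, CaCl2, BME, CHAPS. Norm. to NEM = 100% inhibition; time-zero read flags fluorescent artifacts.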

[3] = biological target: DNA polymerase III PolC-type (Bacillus subtilis (strain 168)) (UniProt P13267); assay: qHTS Validation Assay for the Inhibitors of DNA Replication in Gram-Positive Bacteria (AID 485295);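 note: PicoGreen fluorescence of double-stranded DNA made on primed circular M13 template; series mostly up to about 57 µM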
Procedure, shortened: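 Reconstituted B. subtilis Pol III holoenzyme (PolC, beta clamp, SSB, primase) preincubated with compound, then M13Gori single-stranded circular template with dNTPs/NTPs added; room temperature reaction. Stopped with EDTA/PicoGreen; dsDNA fluorescence read, EDTA as full-inhibition control.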

[4] = biological target: Tumor susceptibility gene 101 protein (Homo sapiens) (UniProt Q99816); assay: qHTS Validation Assay for Iinhibitors of HIV-1 Budding by Blocking the Interaction of PTAP/TSG101 (AID 485342; calls by dose curve)
Procedure, shortened: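 Tsg101 binding domain (10 uM) with FITC-labeled PTAP peptide (50 nM) in HEPES pH 7.5 buffer, 20 min at r.t. with compounds. Binding measured by fluorescence polarization.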

[5] = qHTS Validation Assay to Find Inhibitors of Chronic Active B-Cell Receptor Signaling (AID 485345; active = well fitted curve in the direction sought with a large enough effect in the main read-out, with a control signal flat, not every such curve was filed as active)
Procedure, shortened: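 Read-out: ratio of filter-corrected green (IkappaBalpha fusion) to red (native) luciferase signal in doxycycline-induced TMD8 cells after 4 h at 37C. Titration spanned 46 uM–3 nM; Data were normalised to basal cells and 10 uM MG-132 wells.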

[6] = biological target: Beta-2 adrenergic receptor (Homo sapiens) (UniProt P07550); assay: qHTS validation assay of beta-arrestin-biased ligands of beta2-adrenergic receptor (AID 485366)
Procedure, shortened: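 Arrestin-recruitment (Tango) reporter: ligand-bound beta2-AR recruits beta-arrestin, releasing tTA, which upregulates luciferase. Titrations of up to 46 microM incubated 18 hr at 37 degrees C before luminescent readout.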

[7] = biological target: Thioredoxin reductase 1, cytoplasmic (Rattus norvegicus) (UniProt O89049); assay: qHTS Assay for Substrates of Mammalian Selenoprotein Thioredoxin Reductase 1 (TrxR1) (AID 488772);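 note: NADPH fluorescence in the first read after selenite addition and not the 8 min delta; a drop in NADPH fluorescence below the no-compound background marks a TrxR1 substrate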; note: potency is the fitted concentration of half-maximal effect
Procedure, shortened: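 Quantitative HTS in Tris-HCl buffer at pH 7.5 with EDTA and Tween-20, using rat TrxR1, 400 uM NADPH and 400 uM selenite (final). A fall in initial NADPH fluorescence relative to background marked substrate behaviour.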

[8] = biological target: Thioredoxin reductase 1, cytoplasmic (Rattus norvegicus) (UniProt O89049); assay: qHTS Assay for Inhibitors of Mammalian Selenoprotein Thioredoxin Reductase 1 (TrxR1) (AID 488773); conditions: Potency: inhibition; note: nearly all actives have a fitted effect of over 40% in size; note: potency is the fitted concentration of half-maximal effect
Procedure, shortened: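 Steps: enzyme (90 nM) plus NADPH (400 uM final), 5 min at ~22 deg C; compound added, 15 min; selenite (400 uM final) added; fluorescence followed for 8 min. Concentration-response curves derived from the normalized delta values.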

[9] = biological target: Flap endonuclease 1 (Homo sapiens) (UniProt P39748); assay: qHTS Validation Assay for the Inhibitors of Human Flap endonuclease 1 (FEN1) (AID 488816); note: potency is the fitted concentration of half-maximal effect
Procedure, shortened: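 Readings taken at 0 and 15 min after starting the reaction with 50 nM (final) substrate supplied the signal. Compounds had first sat with 10 nM FEN1 reagent for 15 min at room temperature. Values come from Hill-equation concentration-response fits.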

[10] = biological target: Chromobox protein homolog 1 (Homo sapiens) (UniProt P83916); assay: qHTS Validation Assay for Inhibitors of HP1-beta Chromodomain Interactions with Methylated Histone Tails (AID 488953); note: nearly all actives have a fitted effect of over 50% in size; note: potency is the fitted concentration of half-maximal effect
Procedure, shortened: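 Measured as loss of AlphaScreen luminescence from streptavidin donor and nickel acceptor beads (10 ug/mL final) bridging HP1-beta and biotin-H3(1-18)K9me3, each 50 nM. Compounds met the preassembled complex for 30 min at RT.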

[11] = biological target: Methanococcus maripaludis chaperonin (MmCpn) (UniProt Q6LX38); assay: High-Throughput Screening for Modulators of Cytosolic Chaperonin Activity: MmCpn Primary Screen (AID 488978);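 note: 50 nM MmCpn enzyme hydrolysing 30 µM ATP at 37 °C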
Procedure, shortened: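 MmCpn at 50 nM final was preincubated 5 min at RT with compound. ATP was then added at 30 uM final for 10 min at 37 C. ADP formed was detected by Transcreener HTRF (665/590 nm).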

[12] = Validation screen for small molecules that induce DNA re-replication in MCF 10A normal breast cells (AID 463097); note: nearly all actives have a fitted effect of over 60% in size; note: potency is the fitted concentration of half-maximal effect
Procedure, shortened: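 MCF 10A cells exposed to compound 48 hr at 37 C, 5% CO2, then Hoechst-stained 40 min. Laser-scanning imaging of nuclear DNA content (405 nm ex, 500-530 nm em); re-replication scored as rise in nuclei with elevated fluorescence intensity.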

[13] = biological target: ATP-dependent 6-phosphofructokinase (Trypanosoma brucei brucei) (UniProt O15648); assay: qHTS Validation Assay to Find Inhibitors of T. brucei phosphofructokinase (AID 485368); note: potency is the fitted concentration of half-maximal effect
Procedure, shortened: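 Steps: substrate mix (0.5 mM F6P, 0.1 mM ATP, MgCl2, TEA pH 8.0); compound; 1.25 nM T. brucei PFK; 45 min RT; ATP depletion 10 min; ADP-to-ATP detection 10 min; luminescence read; curve fitting and classification.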

[14] = biological target: M-phase phosphoprotein 8 (Homo sapiens) (UniProt Q99549); assay: qHTS Validation Assay for Inhibitors for MPP8 Chromodomain Interactions with Methylated Histone Tails (AID 488949); note: nearly all actives have a fitted effect of over 55% in size; note: potency is the fitted concentration of half-maximal effect
Procedure, shortened: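 MPP8 (50 nM) was pre-bound to 50 nM biotinylated H3(1-18)K9me3 peptide in PBS pH 7.4 with 0.01% Tween-20. Compounds were then added for 30 min at room temperature, and complex disruption was read by AlphaScreen with streptavidin donor and nickel-chelate acceptor beads.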

[15] = biological target: Transient receptor potential cation channel subfamily V member 1 (Homo sapiens) (UniProt Q8NER1); assay: HTS Assay for Compounds that Act as Enhancers of the Vanilloid Receptor 1 (AID 488979)
Procedure, shortened: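 Calcium influx kinetics via Fluo-8 (480/520 nm) in TRPV1-expressing cells, 2000/well cultured overnight at 35.5C. Compound-alone read 3 min (agonist phase), followed by EC20 capsaicin challenge for 2 min (enhancer phase).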

[16] = biological target: Thyrotropin receptor (Homo sapiens) (UniProt P16473); assay: qHTS Assay for Antagonists of the Thyroid Stimulating Hormone Receptor (AID 488980); note: series mostly up to about 58 µM
Procedure, shortened: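 TSHR-transfected HEK293 cells (2000/well) in HEPES-buffered HBSS with 70 uM RO 20-1724 were stimulated with 4 nM TSH (EC80, final) in the presence of compound. cAMP was measured by HTRF competition after lysis and 30 min at RT.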

[17] = biological target: D(1A) dopamine receptor (Homo sapiens) (UniProt P21728); assay: HTS Assay for Allosteric Agonists of the Human D1 Dopamine Receptor: Primary Screen for Agonists (AID 488981); note: potency is the fitted concentration of half-maximal effect
Procedure, shortened: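 Calcium flux in an inducible, force-coupled HEK293 Trex D1 line (overnight at 30 C): agonist mode is the 180 s kinetic read after compound; potentiator mode is the following 180 s read after dopamine at EC20.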

[18] = Quantitative high throughput screen for delayed death inhibitors of the malarial parasite plastid, 48 hour incubation (AID 488752); note: nearly all actives have a fitted effect of over 65% in size
Procedure, shortened: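 One parasite generation (48 h, 37 C, 5% CO2) of luciferase-reporter P. falciparum in erythrocytes is run with test compound; decreased luminescence indicates inhibited growth.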

[19] = Cytometry Cell-Based qHTS for Inhibitors of the mTORC1 Signaling Pathway in MEF cells (AID 2668);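 note: Tsc2-/- p53-/- mouse embryonic fibroblasts stably re-expressing wild-type Tsc2; percent cells positive for phospho-rpS6 Ser235/236 relative to propidium iodide stain; series mostly up to about 38 µM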
Procedure, shortened: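 MEFs (Tsc2-/-, p53-/- stably expressing WT Tsc2) treated 24 h at 37 degree Celsius, fixed, stained with Alexa-488 anti-phospho-rpS6 Ser235/236 and propidium iodide; Acumen laser scanning. Reported as % positive cells, phospho-S6 normalized to PI.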

[20] = Quantitative high throughput screen for delayed death inhibitors of the malarial parasite plastid, 96 hour incubation (AID 488745);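 note: luciferase-expressing P. falciparum in erythrocytes at 2% hematocrit and 0.1% parasitemia; series mostly up to about 29 µM; nearly all actives have a fitted effect of over 70% in size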
Procedure, shortened: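 Growth of reporter-bearing P. falciparum in red cells is measured after 96 h with compound, covering two erythrocytic cycles. Luminescence from the integrated luciferase serves as the growth signal.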

Chain of Methanococcus maripaludis chaperonin (MmCpn) (Q6LX38 1-543): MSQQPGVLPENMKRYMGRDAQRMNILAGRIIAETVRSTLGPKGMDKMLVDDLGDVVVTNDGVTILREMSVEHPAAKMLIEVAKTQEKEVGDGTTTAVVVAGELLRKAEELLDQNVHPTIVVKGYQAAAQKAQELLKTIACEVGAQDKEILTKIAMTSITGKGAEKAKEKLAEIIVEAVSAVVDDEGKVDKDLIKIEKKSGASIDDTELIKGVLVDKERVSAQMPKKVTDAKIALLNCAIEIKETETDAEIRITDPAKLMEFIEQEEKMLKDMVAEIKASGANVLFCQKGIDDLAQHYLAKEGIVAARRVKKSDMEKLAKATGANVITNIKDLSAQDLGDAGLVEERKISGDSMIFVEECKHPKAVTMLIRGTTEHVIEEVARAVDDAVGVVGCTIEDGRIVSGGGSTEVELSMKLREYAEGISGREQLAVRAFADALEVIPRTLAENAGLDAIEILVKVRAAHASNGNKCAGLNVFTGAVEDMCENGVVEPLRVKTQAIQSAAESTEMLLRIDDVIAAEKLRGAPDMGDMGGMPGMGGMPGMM
Chain of M-phase phosphoprotein 8 (Homo sapiens) (Q99549 whole entry, looked up): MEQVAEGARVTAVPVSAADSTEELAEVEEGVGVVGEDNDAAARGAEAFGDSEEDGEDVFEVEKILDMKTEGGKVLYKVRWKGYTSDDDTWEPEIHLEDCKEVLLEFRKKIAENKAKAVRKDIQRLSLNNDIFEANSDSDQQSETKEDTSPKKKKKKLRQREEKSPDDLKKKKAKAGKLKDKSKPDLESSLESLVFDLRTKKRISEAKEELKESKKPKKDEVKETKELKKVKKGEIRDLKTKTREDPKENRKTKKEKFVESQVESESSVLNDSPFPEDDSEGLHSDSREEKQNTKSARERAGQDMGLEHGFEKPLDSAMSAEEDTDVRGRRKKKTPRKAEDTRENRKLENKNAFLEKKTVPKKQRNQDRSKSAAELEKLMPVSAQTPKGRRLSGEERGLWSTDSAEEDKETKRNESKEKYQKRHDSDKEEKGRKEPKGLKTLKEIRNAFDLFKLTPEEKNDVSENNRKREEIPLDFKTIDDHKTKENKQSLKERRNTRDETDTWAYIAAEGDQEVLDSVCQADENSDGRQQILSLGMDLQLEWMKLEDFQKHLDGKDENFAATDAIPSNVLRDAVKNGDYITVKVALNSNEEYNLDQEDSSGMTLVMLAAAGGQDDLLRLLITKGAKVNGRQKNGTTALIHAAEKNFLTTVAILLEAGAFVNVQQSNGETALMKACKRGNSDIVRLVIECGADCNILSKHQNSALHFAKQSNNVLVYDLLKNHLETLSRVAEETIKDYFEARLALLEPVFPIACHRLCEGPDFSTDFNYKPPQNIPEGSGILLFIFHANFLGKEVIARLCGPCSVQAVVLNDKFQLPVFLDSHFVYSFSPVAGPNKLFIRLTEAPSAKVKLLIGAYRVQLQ
Chain of Thyrotropin receptor (Homo sapiens) (P16473 whole entry, looked up): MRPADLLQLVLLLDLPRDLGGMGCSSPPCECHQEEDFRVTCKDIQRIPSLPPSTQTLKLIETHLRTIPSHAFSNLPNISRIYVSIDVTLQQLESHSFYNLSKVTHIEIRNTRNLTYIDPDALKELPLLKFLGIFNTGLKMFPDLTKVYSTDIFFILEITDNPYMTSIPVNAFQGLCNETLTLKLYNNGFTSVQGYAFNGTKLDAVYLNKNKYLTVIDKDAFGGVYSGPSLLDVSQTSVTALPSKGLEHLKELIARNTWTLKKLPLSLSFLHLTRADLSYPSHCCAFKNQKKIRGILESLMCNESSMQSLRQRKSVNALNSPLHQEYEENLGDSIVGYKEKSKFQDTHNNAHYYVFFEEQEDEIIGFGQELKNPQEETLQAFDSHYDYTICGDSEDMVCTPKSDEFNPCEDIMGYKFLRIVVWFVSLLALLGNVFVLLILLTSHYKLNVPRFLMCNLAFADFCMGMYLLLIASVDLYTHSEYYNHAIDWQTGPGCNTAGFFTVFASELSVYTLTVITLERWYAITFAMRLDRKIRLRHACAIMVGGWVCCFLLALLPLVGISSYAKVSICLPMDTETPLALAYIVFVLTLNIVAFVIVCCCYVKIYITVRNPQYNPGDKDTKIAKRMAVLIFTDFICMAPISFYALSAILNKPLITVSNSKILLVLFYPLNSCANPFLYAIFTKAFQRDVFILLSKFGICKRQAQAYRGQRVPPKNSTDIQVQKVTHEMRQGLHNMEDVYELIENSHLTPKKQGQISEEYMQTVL
Chain of Transient receptor potential cation channel subfamily V member 1 (Homo sapiens) (Q8NER1 whole entry, looked up): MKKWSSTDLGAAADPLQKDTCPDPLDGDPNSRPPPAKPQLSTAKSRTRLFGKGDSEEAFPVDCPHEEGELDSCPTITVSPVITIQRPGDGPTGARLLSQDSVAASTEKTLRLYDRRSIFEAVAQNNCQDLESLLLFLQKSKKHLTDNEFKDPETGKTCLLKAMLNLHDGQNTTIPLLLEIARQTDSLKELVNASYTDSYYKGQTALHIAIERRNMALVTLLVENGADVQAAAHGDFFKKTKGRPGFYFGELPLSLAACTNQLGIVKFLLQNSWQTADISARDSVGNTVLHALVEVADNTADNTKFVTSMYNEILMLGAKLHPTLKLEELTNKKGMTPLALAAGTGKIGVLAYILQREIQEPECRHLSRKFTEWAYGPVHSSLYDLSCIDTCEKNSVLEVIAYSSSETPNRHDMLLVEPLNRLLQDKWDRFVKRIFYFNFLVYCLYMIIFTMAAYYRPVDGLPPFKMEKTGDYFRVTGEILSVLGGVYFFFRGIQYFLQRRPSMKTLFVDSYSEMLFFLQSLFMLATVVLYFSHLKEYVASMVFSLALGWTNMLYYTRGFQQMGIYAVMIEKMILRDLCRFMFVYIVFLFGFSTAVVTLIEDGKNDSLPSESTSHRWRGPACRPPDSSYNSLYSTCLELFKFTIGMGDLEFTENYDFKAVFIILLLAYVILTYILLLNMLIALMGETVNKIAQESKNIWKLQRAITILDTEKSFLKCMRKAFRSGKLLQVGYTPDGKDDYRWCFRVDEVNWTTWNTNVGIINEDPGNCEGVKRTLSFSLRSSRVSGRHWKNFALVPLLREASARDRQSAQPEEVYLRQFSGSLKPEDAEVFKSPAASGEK
Chain of Tumor susceptibility gene 101 protein (Homo sapiens) (Q99816 whole entry, looked up, the tested form may be a part): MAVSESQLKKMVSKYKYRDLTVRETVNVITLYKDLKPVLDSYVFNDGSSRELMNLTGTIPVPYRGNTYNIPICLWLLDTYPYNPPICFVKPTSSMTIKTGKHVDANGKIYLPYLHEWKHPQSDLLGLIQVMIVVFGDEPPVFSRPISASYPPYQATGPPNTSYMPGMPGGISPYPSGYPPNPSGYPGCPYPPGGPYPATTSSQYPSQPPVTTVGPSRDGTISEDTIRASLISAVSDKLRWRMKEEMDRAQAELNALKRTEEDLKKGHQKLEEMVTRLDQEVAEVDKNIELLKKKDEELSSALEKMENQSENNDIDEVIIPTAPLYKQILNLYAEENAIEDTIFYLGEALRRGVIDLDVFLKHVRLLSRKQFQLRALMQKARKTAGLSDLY
Chain of ATP-dependent 6-phosphofructokinase (Trypanosoma brucei brucei) (O15648 whole entry, looked up): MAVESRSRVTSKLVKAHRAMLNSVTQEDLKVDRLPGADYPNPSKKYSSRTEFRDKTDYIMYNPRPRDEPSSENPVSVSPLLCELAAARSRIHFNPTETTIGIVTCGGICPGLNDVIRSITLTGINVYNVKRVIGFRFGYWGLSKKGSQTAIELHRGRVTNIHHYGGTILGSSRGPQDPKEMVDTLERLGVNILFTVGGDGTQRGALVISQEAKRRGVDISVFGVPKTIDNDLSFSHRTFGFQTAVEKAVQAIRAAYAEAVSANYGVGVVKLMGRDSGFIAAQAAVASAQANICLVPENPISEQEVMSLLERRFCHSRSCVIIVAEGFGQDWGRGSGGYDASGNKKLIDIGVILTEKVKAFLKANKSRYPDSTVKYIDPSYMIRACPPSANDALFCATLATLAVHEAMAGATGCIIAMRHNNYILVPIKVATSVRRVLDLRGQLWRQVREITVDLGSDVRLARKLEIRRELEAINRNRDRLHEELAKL
Chain of D(1A) dopamine receptor (Homo sapiens) (P21728 whole entry, looked up): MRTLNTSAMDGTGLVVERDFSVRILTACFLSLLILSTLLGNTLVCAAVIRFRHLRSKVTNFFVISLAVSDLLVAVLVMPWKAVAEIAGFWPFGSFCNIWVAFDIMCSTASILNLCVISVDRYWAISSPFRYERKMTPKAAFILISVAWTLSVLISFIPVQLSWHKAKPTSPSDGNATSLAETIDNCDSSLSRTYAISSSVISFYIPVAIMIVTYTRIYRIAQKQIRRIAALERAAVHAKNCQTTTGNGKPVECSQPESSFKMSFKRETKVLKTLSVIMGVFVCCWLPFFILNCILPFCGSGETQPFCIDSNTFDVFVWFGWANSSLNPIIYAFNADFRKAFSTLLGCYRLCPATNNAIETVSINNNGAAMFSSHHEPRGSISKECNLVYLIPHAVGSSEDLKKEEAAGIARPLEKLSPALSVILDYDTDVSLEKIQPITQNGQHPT
Chain of Ubiquitin carboxyl-terminal hydrolase 2 (Homo sapiens) (O75604 whole entry, looked up): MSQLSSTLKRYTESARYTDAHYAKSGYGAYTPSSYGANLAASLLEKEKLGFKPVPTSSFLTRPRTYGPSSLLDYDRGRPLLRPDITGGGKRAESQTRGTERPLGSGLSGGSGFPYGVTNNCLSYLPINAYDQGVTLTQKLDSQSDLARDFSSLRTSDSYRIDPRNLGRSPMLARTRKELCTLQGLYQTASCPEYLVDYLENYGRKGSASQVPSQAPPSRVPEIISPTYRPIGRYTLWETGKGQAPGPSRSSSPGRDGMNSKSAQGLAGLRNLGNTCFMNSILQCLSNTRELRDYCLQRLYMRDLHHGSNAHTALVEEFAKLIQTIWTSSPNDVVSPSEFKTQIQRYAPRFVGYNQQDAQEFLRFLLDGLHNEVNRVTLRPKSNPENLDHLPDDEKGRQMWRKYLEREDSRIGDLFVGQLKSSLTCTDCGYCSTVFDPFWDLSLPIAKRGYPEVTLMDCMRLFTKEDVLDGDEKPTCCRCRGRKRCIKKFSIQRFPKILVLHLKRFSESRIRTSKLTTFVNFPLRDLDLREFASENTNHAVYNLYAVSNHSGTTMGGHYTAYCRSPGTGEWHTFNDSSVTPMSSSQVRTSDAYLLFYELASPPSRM

| SMILES | Potency [1] | Potency [2] | Potency [3] | outcome [4] | outcome [5] | outcome [6] | Potency [7] | Potency [8] | Potency [9] | Potency [10] | outcome [11] | Potency [12] | Potency [13] | Potency [14] | outcome [15] | outcome [16] | Potency [17] | Potency [18] | Potency [19] | Potency [20] |
| --- | --- | --- | --- | --- | --- | --- | --- | --- | --- | --- | --- | --- | --- | --- | --- | --- | --- | --- | --- | --- |
| O=C(c1ccc(Cl)cc1)N1CCN(c2ccc([N+](=O)[O-])c3ncccc23)CC1 | inactive | inactive | inactive | inactive | inactive | inactive | inactive | inactive | inactive | inactive | inactive |  |  |  |  |  |  |  |  |  |
| O=C1C(SCCO)=C(SCCO)C(=O)c2ccccc21 | 3.69 µM (active) | inactive |  | inactive |  | inactive | 16.8 µM (active) | 26.7 µM (active) |  | 10 µM (active) | inactive | 3.98 µM (active) | 12 µM (active) | inactive | inactive | inactive | inactive |  |  |  |
| CC(C)ON([C@@H](C(=O)NO)C(C)C)S(=O)(=O)c1ccc(-c2ccccc2)cc1 | 5.85 µM (active) | inactive | inactive | inactive | inactive | inactive | inactive | inactive | inactive |  | inactive |  | inactive | inactive |  |  | inactive |  |  |  |
| CCCCC/C=C\CC(O)/C=C/c1cccc(CC(O)CCCCO)n1 (stereo not given) | inactive | inactive |  | inactive |  | inactive | inactive |  | inactive | 0.0075 µM (active) | inactive | inactive | inactive | inactive | inactive | inactive |  | inactive |  |  |
| C=CC(=O)c1ccc(CCCCCC)cc1 | inactive | inactive | inactive | inactive |  | inactive | inactive | 15 µM (active) | inactive |  | inactive |  |  | inactive |  |  | inactive |  | inactive |  |
| C[N+]1(C)CCC(OC(=O)C(c2ccccc2)c2ccccc2)CC1 | inactive | inactive | inactive | inactive | inactive | inactive | inactive | inactive |  | inactive | inactive |  | inactive |  |  |  | inactive |  |  |  |
| Cc1ccccc1CNc1ncnc2c1ncn2C1OC(CO)C(O)C1O (stereo not given) | inactive | inactive |  | inactive |  | inactive | inactive | inactive | inactive | inactive | inactive |  |  |  | inactive | inactive | inactive | inactive | inactive | inactive |
| CSc1nc(N)c2ncn([C@@H]3O[C@H](COP(=O)(O)OP(=O)(O)OP(=O)(O)O)[C@@H](O)[C@H]3O)c2n1 | inactive | inactive | inactive | inactive |  | inactive | inactive | inactive | inactive | inactive | inactive |  |  | inactive |  |  | 1.58 µM (active) |  | inactive |  |
| OC[C@H]1O[C@@H](n2cnc3c(NC4CCCC4)ncnc32)[C@H](O)[C@@H]1O | inactive | inactive |  | inactive |  | inactive | inactive | inactive | inactive | inactive | inactive |  |  | inactive |  |  | inactive |  | inactive |  |
| Nc1ncnc2c1ncn2[C@@H]1O[C@H](COP(=O)(O)OP(=O)(O)OP(=O)(O)OP(=O)(O)OC[C@@H]2O[C@H](n3cnc4c(N)ncnc43)[C@@H](O)[C@H]2O)[C@@H](O)[C@H]1O | inactive | inactive |  | inactive |  | inactive | inactive | inactive | inactive | inactive | inactive |  |  |  |  |  | 0.562 µM (active) |  | inactive |  |
| CCCCCCCCc1ccc(-c2ccc(C(=O)O)cc2)cc1 | inactive | inactive | inactive | inactive |  | inactive | inactive | inactive | inactive | inactive | inactive |  | inactive | inactive |  |  | inactive |  |  |  |
| O=C1/C(=C/c2ccsc2)CC/C1=C\c1cccs1 | inactive | inactive | inactive | inactive |  | inactive | inactive | inactive | inactive |  | inactive |  |  |  |  |  | inactive |  | inactive |  |
| N#C/C(=C\c1ccc(O)c(O)c1)C(=O)NCc1ccccc1 | inactive | inactive | inactive | inactive |  | inactive | inactive |  | inactive | 10 µM (active) | inactive | 8.91 µM (active) | 13.5 µM (active) |  | inactive | inactive | inactive |  |  | inactive |
| C[C@@H](NC(=O)/C(C#N)=C/c1ccc(O)c(O)c1)c1ccccc1 | inactive | inactive |  | inactive |  | inactive |  | inactive | inactive | 8.91 µM (active) | inactive |  |  | 10 µM (active) | inactive | inactive | inactive |  | inactive |  |
| N#C/C(=C\c1c[nH]c2ccccc12)C(=O)c1ccc(O)c(O)c1 | inactive | inactive |  | inactive |  | inactive | inactive | inactive | 4.23 µM (active) | 3.55 µM (active) | inactive | inactive |  | 3.98 µM (active) and 8.44 µM (active) | inactive | inactive | inactive | inactive |  | inactive |
| CCCCCCCCCCCCCCCCCC(=O)NCC(COP(=O)([O-])OCC[N+](C)(C)C)OCC (stereo not given) | inactive | inactive |  | inactive |  | inactive | inactive | inactive | inactive | inactive | inactive | 1.12 µM (active) | inactive |  | inactive | inactive |  | inactive |  | inactive |
